From PubChem
Rows were chosen to be rich in hits. Some 11% of all compounds tested hit in one or more screens of this group.
Pf growth 96h: inhibits malaria parasite growth, 96 h; P. falciparum luciferase reporter growth, 96 h; Potency, µM (doses to about 28.7 µM), without a hit: at the top dose activity change, negative = inhibition, actives largely listed as inhibitors; hit rate 6.9% among 320,000
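Compounds incubated with erythrocytes infected by luciferase-expressing P. falciparum (2% hematocrit, 0.05% parasitemia final) for 96 hours, 37 C in 5% CO2. Growth inhibition scored as decreased luciferase luminescence.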
AMA1-RON2 inh: disrupts binding of P. falciparum AMA1 to RON2 | AlphaScreen AMA1-biotinylated RON2 peptide binding | Potency, µM (series often up to 58.2 µM), for the others: at the highest dose activity change, negative = inhibition, actives largely listed as inhibitors | hit rate 0.2% among 360,000 | AID 720542;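 further: 0% = vehicle wells and -100% = peptide control; nearly all actives have a fitted effect of over 45% in size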
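AMA1 (3D7) with his tag at 25 nM final met compounds first, then biotinylated RON2 peptide at 25 nM; detection used donor plus acceptor beads, 10 µg/mL apiece, read by AlphaScreen after 30 min at room temperature.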
Pf growth 48h: P. falciparum growth inhibition at 48 hours (one generation); Potency, µM (top dose mostly 28.7 µM), for the others: at the top dose activity change, negative = inhibition, hits mostly inhibitors; hit rate 5.9% among 310,000; AID 504832; P. falciparum luciferase growth in erythrocytes, 48 h
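Luminescence readout; reporter = integrated firefly luciferase in P. falciparum. RBC culture at 2% hematocrit, 0.1% parasitemia final, 37 C/5% CO2; decreased signal taken as growth inhibition.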
HCV inhibitor: blocks hepatitis C virus; Huh7.5.1 HCVcc-Cre infection, luciferase reporter, 44 h; Potency, µM (doses to about 41.8 µM), for the others: at the top dose activity change, negative = inhibition, most hits filed as inhibitors; hit rate 3.4% among 340,000
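Cells seeded at 1,000/well and cultured 4 h, then compounds added followed by HCVcc-Cre virus (~0.5 moi). After 44 h further culture, luciferase substrate was added, plates held 15 min at room temperature, and luminescence read for 15 sec.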
Active calls of the source: *; [ ] = remark or other dose. The call rests on the fitted dose curve; in most records, active means well fitted curve in the direction sought with a large enough effect; inconclusive means small, poorly fitted or top-dose-only effect, or another doubt; inactive means no such curve, though single readings can be large; an effect the other way counts as inactive or inconclusive. Unless noted, on the % scale 0 is the no-effect control and ±100 the full control effect; potency means the concentration at half of the fitted maximal effect.

For Cc1c(C(C)NC(=O)c2cc(COc3cccc4cnccc34)on2)cnn1C (stereo not given) the results were Pf growth 96h 8.3µM*, AMA1-RON2 inh 5%, Pf growth 48h 2% and HCV inhibitor 7.1µM*.
Screening COC(=O)[C@]12CCCCC=C1N(CCC1=CCCCC1)C(=O)[C@H](CC(=O)NCC13CC4CC(CC(C4)C1)C3)C2 returned AMA1-RON2 inh -8%.
Cc1cc(C(=O)CSc2nnc(-c3ccccc3)o2)c(C)n1CC1COc2ccccc2O1 (stereo not given) was read as Pf growth 96h 3.3µM*, AMA1-RON2 inh -4%, Pf growth 48h inconclusive and HCV inhibitor -4%.
O=[N+]([O-])c1cc(-c2n(-c3ccccn3)c3ccccc3[n+]2-c2ccccn2)ccc1Cl was read as Pf growth 96h inconclusive, AMA1-RON2 inh -16%, Pf growth 48h inconclusive and HCV inhibitor 8%.
Cc1c(C)c2c(OCC(=O)Nc3ccc(CCO)cc3)cc3c(c2oc1=O)CCC(C)(C)O3 was read as Pf growth 96h 13µM*, AMA1-RON2 inh -1%, Pf growth 48h 8.3µM* and HCV inhibitor inconclusive.
`COc1ccc(/C=N/Nc2nc(-c3ccc(C)cc3)c(NC(C)=O)s2)cc1OC` gave Pf growth 96h 1.2µM*, AMA1-RON2 inh 5%, Pf growth 48h 1.2µM* and HCV inhibitor 9%.
Cc1cc(C)nc(Nc2nc(C(N)Cc3ccccc3)cs2)n1 (stereo not given) was read as AMA1-RON2 inh 47%.
CCN1C(=O)[C@H]2[C@@H](c3ccc(-c4cccc(Cl)c4)c(OC)c3)N[C@@](CC(C)C)(C(=O)OC)[C@H]2C1=O was read as Pf growth 96h 0.23µM*, AMA1-RON2 inh -11%, Pf growth 48h 0.33µM* and HCV inhibitor inconclusive.
Screening CC(C)(C)c1cc(NCc2ccccn2)n2ncc(-c3ccc(Cl)cc3)c2n1 returned Pf growth 96h inconclusive, AMA1-RON2 inh 78%, Pf growth 48h 3.3µM* and HCV inhibitor inconclusive.
`O=c1[nH]ncc2c3ccccc3n(Cc3ccc(F)cc3)c12` gave Pf growth 96h -1%, AMA1-RON2 inh -6%, Pf growth 48h 3.3µM* and HCV inhibitor -15%.
Screening Cc1cc(-c2ccc(C)c(S(=O)(=O)NCC3CCN(Cc4ccccc4F)CC3)c2)on1 returned Pf growth 96h -14%, AMA1-RON2 inh -6%, Pf growth 48h inconclusive and HCV inhibitor inconclusive.
`COc1ccc(N2CCN(C(=O)CSc3nc4nc(C)cc(C)n4n3)CC2)cc1` gave Pf growth 96h 13µM*, AMA1-RON2 inh 1%[11.6 µM], Pf growth 48h inconclusive and HCV inhibitor 1%.
COc1ccc(NC(=O)/C(=C/c2cccnc2)NC(=O)c2cccs2)cc1 was read as Pf growth 96h 4.1µM*, AMA1-RON2 inh 3%, Pf growth 48h -6% and HCV inhibitor 8%.
For Cc1c(C(=O)NCCc2ccccc2)oc2ccc(S(=O)(=O)N3CCC4(CC3)OCCO4)cc12 the results were Pf growth 96h inconclusive, AMA1-RON2 inh -7%, Pf growth 48h inconclusive and HCV inhibitor 11µM*.
For O=C(N1CCCC1)N1CCN(c2ncnc3c(-c4ccc(Cl)cc4)nsc23)CC1 the results were Pf growth 96h 1.9µM* and Pf growth 48h 50%.
`CC(=O)N1CCN(c2ccc(OC[C@H]3CO[C@](Cn4ccnc4)(c4ccc(Cl)cc4Cl)O3)cc2)CC1` gave Pf growth 96h 4.7µM*, AMA1-RON2 inh -7%, Pf growth 48h 5.9µM* and HCV inhibitor inconclusive.
`CCOC(=O)N1CCC(Nc2c(N3CCN(c4cc(Cl)ccc4C)CC3)c(=O)c2=O)CC1` gave Pf growth 96h 4.7µM*, AMA1-RON2 inh 0% and HCV inhibitor 10µM*.
CCc1nc(Nc2ccc(F)cc2)c2oc3ccccc3c2n1 was read as Pf growth 96h inconclusive, AMA1-RON2 inh 0%, Pf growth 48h inconclusive and HCV inhibitor 10µM*.
O=C(Nc1ccc(N2CCOCC2)cc1)c1ccc2nc(-c3ccco3)c(-c3ccco3)nc2c1 was read as Pf growth 96h inconclusive, AMA1-RON2 inh -8%, Pf growth 48h -17% and HCV inhibitor 6%.
Screening CC(=O)Nc1ccc(OS(=O)(=O)c2ccc(Cl)cc2)cc1 returned Pf growth 96h 28%, AMA1-RON2 inh 1%, Pf growth 48h inconclusive and HCV inhibitor 4%.
For Cc1cc(C)n2nc(SCC(=O)N3CCOCC3)nc2n1 the results were Pf growth 96h -6%, AMA1-RON2 inh -8%, Pf growth 48h 31% and HCV inhibitor 12%.
For CCOC(=O)c1ccc(N=C2SC(C(=O)NC)CC(=O)N2Cc2ccc(F)cc2)cc1 (stereo not given) the results were Pf growth 96h 1.7µM*, AMA1-RON2 inh -5%, Pf growth 48h -25% and HCV inhibitor 24%.
O=C(NCC1CCCN(Cc2ccc3nonc3c2)C1)c1cccc(C(F)(F)F)c1 (stereo not given) was read as Pf growth 96h inconclusive, AMA1-RON2 inh -6%, Pf growth 48h 48% and HCV inhibitor -10%.
Screening Cc1nc(NC(=O)C2CCCC2)sc1Cc1ccc2c(c1)OCO2 returned Pf growth 96h inconclusive, AMA1-RON2 inh inconclusive, Pf growth 48h inconclusive and HCV inhibitor 4%.
For COc1ccc(CCN=CC2=C(O)CCCC2=O)cc1OC the results were AMA1-RON2 inh 8%, Pf growth 48h 36% and HCV inhibitor 16%.
For CCOc1cc(C(=O)N2CCC(CC3CC(c4ccc(Cl)cc4)=NO3)(C(=O)NCC3CCCCC3)CC2)cc(OCC)c1OCC (stereo not given) the results were Pf growth 96h 0.23µM*, AMA1-RON2 inh -8%, Pf growth 48h 0.29µM* and HCV inhibitor inconclusive.
`CCOC(=O)N1CCC(N2C(=O)c3ccc(C(=O)NCc4ccco4)cc3C2=O)CC1` gave Pf growth 96h 12µM*, AMA1-RON2 inh 0%, Pf growth 48h 13% and HCV inhibitor 4%.
`COc1ccccc1CC(=O)O/N=C(\N)Cc1cccc2ccccc12` gave Pf growth 96h inconclusive, AMA1-RON2 inh -9%, Pf growth 48h 5.9µM* and HCV inhibitor -13%.
Screening Cc1ccc(S(=O)(=O)Nc2ccc3nc(-c4cccn4C)[nH]c3c2)cc1 returned AMA1-RON2 inh -24%, Pf growth 48h inconclusive and HCV inhibitor 11µM*.
For COCc1nnc(NC(=O)c2ccc(S(=O)(=O)N3CCCc4ccccc43)cc2)o1 the results were Pf growth 96h inconclusive, AMA1-RON2 inh 110%, Pf growth 48h inconclusive and HCV inhibitor 13µM*.
`CCc1nc2ccccc2c(C(=O)OCC(=O)NCc2ccc3c(c2)OCO3)c1C` gave Pf growth 96h inconclusive, AMA1-RON2 inh -1%, Pf growth 48h -11% and HCV inhibitor inconclusive.
For CCNC(=O)C1(C)CCCN(C(=O)c2cc3ccccc3s2)C1 (stereo not given) the results were AMA1-RON2 inh 3%.
For CC(=O)CCc1ccc(OCC(=O)Nc2cccc(S(=O)(=O)N(C)c3ccccc3)c2)cc1 the results were Pf growth 96h inconclusive, AMA1-RON2 inh 22%, Pf growth 48h inconclusive and HCV inhibitor -26%.
